Assay results published in PubChem BioAssay.

Tested on: Plasmodium falciparum Sir2 (PF13_0152, Sir2A)
Test: Plasmodium falciparum Sir2A binding compounds – biochemical, small-molecule microarray, 635 nm fluorescence, primary screen (AID 1098);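 note: score merges spot fluorescence intensity with its signal-to-noise ratio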
Details: fluorescence 635 nm, higher = more signal

Compared with O=C1O[C@H](c2ccccc2)[C@H](c2ccccc2)N2[C@H]1[C@@H](C(=O)NC[C@H](O)c1ccccc1)[C@]1(C(=O)Nc3ccccc31)[C@H]2c1ccc(O)cc1, COCCOC(=O)N1C(=O)[C@@]2(c3cc(C#Cc4ccc(OC)cc4)ccc31)[C@H](c1ccc(O)cc1)N1[C@H](c3ccccc3)[C@H](c3ccccc3)OC(=O)[C@H]1[C@@H]2C(=O)Nc1nc2ccccc2s1 is lower in composite z-score: 0.758 for the first, 0.666 for the second.

Going from CC(C)=CCCC(C)=CC(O)C1C=CC2C(=O)N(c3ccccc3)C(=O)C2N1Nc1ccc(C(C)C)cc1 (stereo not drawn) to O=C1NC(=O)C2C1C=CC(C(O)c1ccc(I)cc1)N2Nc1ccc(Cl)cc1Cl (stereo not drawn), the composite z-score rises from 0.855 to 1.03.

First: O=C(O)[C@H](Cc1ccccc1)n1cc(-c2ccccc2)nn1
Second: [N-]=[N+]=Nc1ccccc1[C@H]1OC(c2ccc(OCCCO)cc2)=N[C@@]1(Cc1ccccc1)C(=O)N1CCOCC1
The composite z-score of the first is lower: 0.0064 for the first, 1.43 for the second.

First: COC(=O)C(CC#Cc1ccc2c(c1)[C@]1(C(=O)N2)[C@H](c2ccccc2OCCO)N2[C@H](c3ccccc3)[C@H](c3ccccc3)OC(=O)[C@H]2[C@@H]1C(N)=O)C(=O)OC
Second: COCCOC(=O)N1C(=O)[C@@]2(c3cc(C#CC4(O)CCCCCC4)ccc31)[C@H](C(=O)Nc1nc3ccccc3s1)[C@H]1C(=O)O[C@H](c3ccccc3)[C@H](c3ccccc3)N1[C@@H]2c1ccccc1OCCO
The composite z-score of the first is higher: 1.54 for the first, 1.07 for the second.

Going from [N-]=[N+]=Nc1ccccc1C[C@]1(C(=O)NCC(O)CO)N=C(c2ccc(OCCCO)cc2)O[C@H]1c1ccccc1 (stereo partly drawn) to [N-]=[N+]=NCc1ccccc1C[C@@]1(C(=O)NCC(O)CO)N=C(c2ccc(OCCCO)cc2)O[C@@H]1c1ccccc1 (stereo partly drawn), the composite z-score falls from 0.848 to 0.048.

Going from Cc1ccc([C@H]2C(C(=O)O)=CCN2S(=O)(=O)c2ccc(C)cc2)cc1 to CC(=O)NCCCC[C@@H]1NC(=O)[C@H]2C[C@@H](C(=O)O)[C@@H](c3ccc(O)cc3)N2C1=O, the composite z-score rises from 0.487 to 1.43.

Going from [N-]=[N+]=Nc1ccccc1C[C@]1(C(=O)NCc2ccccc2)N=C(c2ccc(OCCCO)cc2)O[C@H]1c1ccccc1N=[N+]=[N-] to COc1ccccc1CN1C(=O)c2ccccc2[C@@]2(Cc3ccccc3N(CCCN(C)C)C2=O)[C@@H]1c1ccc(CO)cc1, the composite z-score falls from 1.04 to 0.269.

First: COCC(=C=CC[C@H](O)c1cccc(OCCO)c1)C[C@H](O)c1cc(Cl)cc(Cl)c1O
Second: COCC(=C=CC[C@H](O)c1cccc(OCCO)c1)CCO
The composite z-score of the first is higher: 0.516 for the first, 0.34 for the second.

Compared with CCCCC(O)C1C=CC2C(=O)N(C)C(=O)C2N1N1CCCCC1 (stereo not drawn), CN1C(=O)C2C=CC(C(O)c3c(F)cccc3Cl)N(NC(=O)OC(C)(C)C)C2C1=O (stereo not drawn) is higher in composite z-score: 0.933 for the first, 1.39 for the second.

Compared with COc1ccc(NC(=O)O[C@H]2[C@H](OC(=O)c3cc4ccccc4[nH]3)[C@@H](OC(=O)c3cc4ccccc4[nH]3)[C@@H](OC)O[C@@H]2CO)cc1, COC(=O)[C@@]1(Cc2ccccc2)[C@H]2c3cc(C(=O)N(C)C)n(CCc4c[nH]c5ccc(O)cc45)c3C[C@H]2CN1C(=O)c1ccccc1 is lower in composite z-score: 1.24 for the first, 0.0625 for the second.

Compared with O=C(CS)NCCCCCNC(=O)[C@@H]1C[C@@H]2C(=O)NCC(=O)N2[C@@H]1c1ccc(O)cc1, O=C1OCC=C[C@H]2OC34C=CCN(Cn5nnc6ccccc65)C(=O)[C@H]3N(CCCCCO)C(=O)[C@@H]4[C@@H]12 (stereo partly drawn) is lower in composite z-score: 0.793 for the first, 0.665 for the second.

For CCOC(=O)[C@H]1C/C=C/C[C@H](C(=O)OCC)C(=O)O[C@H]2[C@@H](OC)O[C@H](CO)[C@@H](OC(=O)c3ccc(Br)cc3)[C@@H]2OC1=O, the composite z-score was -0.009.

Tested on: not listed separately
Test: probe aDKK1 binding to arrayed compounds – biochemical, biotinylated probe, 635/667 nm fluorescence, primary screen (AID 1099);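 note: score merges 667nm spot fluorescence with signal to noise across triplicate slides; reference of the scale not given here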
Details: small-molecule microarray, higher = more signal

Compared with CCOC(=O)C[C@H]1[C@H](OC(=O)c2ccc(-c3ccccc3)cc2)[C@@H](NC(=O)c2ccccc2)c2cc(OCCCO)ccc2N1C(=O)c1ccc2ccccc2n1, C=CCC(OC(C)=O)[C@@H]1[C@@H](N(Cc2cc3ccccc3o2)C(=O)Cc2ccc(OC)cc2)c2cc(OCCCO)ccc2N1C(=O)c1ccc2ccccc2c1 (stereo partly drawn) is lower in composite z-score: 0.32 for the first, -0.172 for the second.

Compared with O=c1cccc(-c2ccccc2Cl)o1, Cc1c(NC(=O)/C(C#N)=C/c2cccc([N+](=O)[O-])c2)c(=O)n(-c2ccccc2)n1C is lower in composite z-score: -0.0639 for the first, -0.123 for the second.

First: CS(=O)(=O)CCOC(=O)C1=CC(CCCO)=CC(c2ccc(CN3CCCC3)cc2)N(Cc2cccc(OC(F)(F)F)c2)C=C1C(=O)OCCS(C)(=O)=O (stereo not drawn)
Second: CCOC(=O)C1=CCC(c2ccc(F)cc2)N(S(=O)(=O)c2ccc(C)cc2)C1 (stereo not drawn)
The composite z-score of the first is lower: 0.275 for the first, 0.582 for the second.

Compared with O=C1[C@@]23C=C(Br)[C@H](C[C@@H]2COC3)[C@]12CO2, O=C(O)[C@H]1C[C@H]2C(=O)N3CCC[C@H]3C(=O)N2[C@H]1c1ccc(O)cc1 is higher in composite z-score: -0.183 for the first, -0.0067 for the second.

Going from O=C(CS)NCCCCCNC(=O)[C@H]1C[C@H]2C(=O)NCC(=O)N2[C@H]1c1ccc(O)cc1 to O=C(CS)NCCCCCNC(=O)[C@@H]1C[C@@H]2C(=O)NCC(=O)N2[C@@H]1c1ccc(O)cc1, the composite z-score falls from -0.164 to -0.179.

Going from CC(c1ccccc1)C(O)C1C=CC2C(=O)N(c3ccccc3)C(=O)C2N1Nc1ccccc1 (stereo not drawn) to CC(C)=CCCC(C)=CC(O)C1C=CC2C(=O)N(c3ccccc3)C(=O)C2N1Nc1ccc(C(C)C)cc1 (stereo not drawn), the composite z-score falls from 0.807 to -0.0008.

Going from COC(=O)c1c(CC[C@@H](CO)NC(=O)NCCc2c[nH]c3ccccc23)oc(C(=O)Cc2ccccc2)c1C(=O)OC to COC(=O)[C@@]1(Cc2ccccc2)[C@H]2c3cc(C(=O)N(C)C)n(CCc4c[nH]c5ccc(O)cc45)c3C[C@H]2CN1C(=O)c1ccccc1, the composite z-score rises from -0.281 to 0.665.

Compared with COC(=O)C(CC#Cc1ccc2c(c1)[C@]1(C(=O)N2)[C@H](c2ccc(O)cc2)N2[C@H](c3ccccc3)[C@H](c3ccccc3)OC(=O)[C@H]2[C@@H]1C(=O)N1CCN(c2ncccn2)CC1)C(=O)OC, COC(=O)C(CC#Cc1ccc2c(c1)[C@]1(C(=O)N2)[C@H](c2ccccc2OCCO)N2[C@H](c3ccccc3)[C@H](c3ccccc3)OC(=O)[C@H]2[C@@H]1C(N)=O)C(=O)OC is higher in composite z-score: 0.534 for the first, 1.45 for the second.

Compared with O=C1O[C@H](c2ccccc2)[C@H](c2ccccc2)N2[C@H]1[C@@H](C(=O)NC[C@H](O)c1ccccc1)[C@]1(C(=O)Nc3ccccc31)[C@H]2c1ccc(O)cc1, COCCOC(=O)N1C(=O)[C@@]2(c3cc(C#Cc4ccc(OC)cc4)ccc31)[C@H](c1ccc(O)cc1)N1[C@H](c3ccccc3)[C@H](c3ccccc3)OC(=O)[C@H]1[C@@H]2C(=O)Nc1nc2ccccc2s1 is higher in composite z-score: -0.0713 for the first, -0.037 for the second.

Compared with O=C(O)[C@H](Cc1ccccc1)n1cc(-c2ccccc2)nn1, [N-]=[N+]=Nc1ccccc1[C@H]1OC(c2ccc(OCCCO)cc2)=N[C@@]1(Cc1ccccc1)C(=O)N1CCOCC1 is higher in composite z-score: -0.284 for the first, 1.14 for the second.

First: [N-]=[N+]=Nc1ccccc1C[C@]1(C(=O)NCC(O)CO)N=C(c2ccc(OCCCO)cc2)O[C@H]1c1ccccc1 (stereo partly drawn)
Second: [N-]=[N+]=NCc1ccccc1C[C@@]1(C(=O)NCC(O)CO)N=C(c2ccc(OCCCO)cc2)O[C@@H]1c1ccccc1 (stereo partly drawn)
The composite z-score of the first is lower: 0.603 for the first, 1.15 for the second.

Going from Cc1ccc([C@H]2C(C(=O)O)=CCN2S(=O)(=O)c2ccc(C)cc2)cc1 to CC(=O)NCCCC[C@@H]1NC(=O)[C@H]2C[C@@H](C(=O)O)[C@@H](c3ccc(O)cc3)N2C1=O, the composite z-score falls from 0.215 to 0.13.

Going from [N-]=[N+]=Nc1ccccc1C[C@]1(C(=O)NCc2ccccc2)N=C(c2ccc(OCCCO)cc2)O[C@H]1c1ccccc1N=[N+]=[N-] to COc1ccccc1CN1C(=O)c2ccccc2[C@@]2(Cc3ccccc3N(CCCN(C)C)C2=O)[C@@H]1c1ccc(CO)cc1, the composite z-score falls from 0.236 to -0.169.

Going from COCCOC(=O)N1C(=O)[C@@]2(c3cc(C#CC4(O)CCCCCC4)ccc31)[C@H](C(=O)Nc1nc3ccccc3s1)[C@H]1C(=O)O[C@H](c3ccccc3)[C@H](c3ccccc3)N1[C@@H]2c1ccccc1OCCO to COc1ccc(NC(=O)O[C@H]2[C@H](OC(=O)c3cc4ccccc4[nH]3)[C@@H](OC(=O)c3cc4ccccc4[nH]3)[C@@H](OC)O[C@@H]2CO)cc1, the composite z-score falls from 0.199 to -0.0147.

First: COCC(=C=CC[C@H](O)c1cccc(OCCO)c1)C[C@H](O)c1cc(Cl)cc(Cl)c1O
Second: COCC(=C=CC[C@H](O)c1cccc(OCCO)c1)CCO
The composite z-score of the first is lower: -0.0921 for the first, -0.0405 for the second.

Going from CCCCC(O)C1C=CC2C(=O)N(C)C(=O)C2N1N1CCCCC1 (stereo not drawn) to CN1C(=O)C2C=CC(C(O)c3c(F)cccc3Cl)N(NC(=O)OC(C)(C)C)C2C1=O (stereo not drawn), the composite z-score falls from 0.945 to 0.868.

Compared with CCOC(=O)[C@H]1C/C=C/C[C@H](C(=O)OCC)C(=O)O[C@H]2[C@@H](OC)O[C@H](CO)[C@@H](OC(=O)c3ccc(Br)cc3)[C@@H]2OC1=O, O=C1OCC=C[C@H]2OC34C=CCN(Cn5nnc6ccccc65)C(=O)[C@H]3N(CCCCCO)C(=O)[C@@H]4[C@@H]12 (stereo partly drawn) is higher in composite z-score: -0.444 for the first, 0.26 for the second.

In the case of O=C1NC(=O)C2C1C=CC(C(O)c1ccc(I)cc1)N2Nc1ccc(Cl)cc1Cl (stereo not drawn), the composite z-score was 0.418.
